Experimental data published in ChEMBL document CHEMBL3988442, “University of Dundee, Small-Polar-MMV Screening Library” (2021).
For some of these results: Entries with a potency or affinity are not part of this list.

Legend:
[1] = biological target: Protein translocase subunit SecA (Escherichia coli (strain K12)) (UniProt P10408); assay: Assay to Identify E. coli SecA ATPase Inhibitors; assay type: functional; set-up: scale not given: direction of the effect not stated beside the values; details: 30 µM
[2] = biological target: T1, Ubiquitin-activating enzyme e1, putative (Leishmania donovani (strain BPK282A1)) (UniProt E9BSI1); assay: Leishmania donovani Ubiquitin Activating Enzyme (LdE1); assay type: functional; set-up: scale not given: direction of the effect not stated beside the values; details: 30 µM
T1 sequence (whole entry): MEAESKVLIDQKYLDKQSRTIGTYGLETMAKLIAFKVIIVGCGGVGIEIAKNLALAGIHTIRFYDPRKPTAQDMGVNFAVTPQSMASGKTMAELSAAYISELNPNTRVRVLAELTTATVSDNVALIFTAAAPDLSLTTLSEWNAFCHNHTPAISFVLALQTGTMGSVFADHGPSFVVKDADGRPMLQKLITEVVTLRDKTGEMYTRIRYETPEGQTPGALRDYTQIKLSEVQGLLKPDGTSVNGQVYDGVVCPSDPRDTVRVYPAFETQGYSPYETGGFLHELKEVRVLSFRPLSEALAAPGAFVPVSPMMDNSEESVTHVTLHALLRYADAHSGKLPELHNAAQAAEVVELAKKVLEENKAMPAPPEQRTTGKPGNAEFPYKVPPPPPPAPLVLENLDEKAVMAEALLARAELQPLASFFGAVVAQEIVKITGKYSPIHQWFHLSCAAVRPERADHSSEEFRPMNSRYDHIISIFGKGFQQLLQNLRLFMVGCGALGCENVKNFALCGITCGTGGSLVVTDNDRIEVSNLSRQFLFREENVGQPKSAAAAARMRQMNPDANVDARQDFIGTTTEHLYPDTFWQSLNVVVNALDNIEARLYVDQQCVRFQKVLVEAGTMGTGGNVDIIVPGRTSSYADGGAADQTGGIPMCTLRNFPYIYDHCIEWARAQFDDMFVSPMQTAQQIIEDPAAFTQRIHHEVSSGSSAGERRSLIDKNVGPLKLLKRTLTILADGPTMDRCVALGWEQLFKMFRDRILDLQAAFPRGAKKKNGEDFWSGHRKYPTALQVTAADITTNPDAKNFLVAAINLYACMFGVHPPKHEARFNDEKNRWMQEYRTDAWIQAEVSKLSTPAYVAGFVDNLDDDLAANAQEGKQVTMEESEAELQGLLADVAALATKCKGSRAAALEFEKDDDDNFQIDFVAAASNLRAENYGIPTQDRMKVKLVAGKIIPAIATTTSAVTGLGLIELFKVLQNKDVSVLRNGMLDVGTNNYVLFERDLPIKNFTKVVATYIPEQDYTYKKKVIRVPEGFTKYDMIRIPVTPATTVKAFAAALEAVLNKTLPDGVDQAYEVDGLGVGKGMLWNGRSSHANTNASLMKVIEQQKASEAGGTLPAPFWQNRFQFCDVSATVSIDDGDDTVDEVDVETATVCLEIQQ

[3] = biological target: T2, Aspartate--tRNA(Asp/Asn) ligase (Mycobacterium tuberculosis (strain ATCC 25618 / H37Rv)) (UniProt P9WFW3); assay: Assay for Asp RNA synthetase-1 from Mycobacterium tuberculosis; assay type: functional; set-up: scale not given: direction of the effect not stated beside the values; details: 30 µM; further: in the data most compounds retested in dose-response had high values
T2 sequence (whole entry): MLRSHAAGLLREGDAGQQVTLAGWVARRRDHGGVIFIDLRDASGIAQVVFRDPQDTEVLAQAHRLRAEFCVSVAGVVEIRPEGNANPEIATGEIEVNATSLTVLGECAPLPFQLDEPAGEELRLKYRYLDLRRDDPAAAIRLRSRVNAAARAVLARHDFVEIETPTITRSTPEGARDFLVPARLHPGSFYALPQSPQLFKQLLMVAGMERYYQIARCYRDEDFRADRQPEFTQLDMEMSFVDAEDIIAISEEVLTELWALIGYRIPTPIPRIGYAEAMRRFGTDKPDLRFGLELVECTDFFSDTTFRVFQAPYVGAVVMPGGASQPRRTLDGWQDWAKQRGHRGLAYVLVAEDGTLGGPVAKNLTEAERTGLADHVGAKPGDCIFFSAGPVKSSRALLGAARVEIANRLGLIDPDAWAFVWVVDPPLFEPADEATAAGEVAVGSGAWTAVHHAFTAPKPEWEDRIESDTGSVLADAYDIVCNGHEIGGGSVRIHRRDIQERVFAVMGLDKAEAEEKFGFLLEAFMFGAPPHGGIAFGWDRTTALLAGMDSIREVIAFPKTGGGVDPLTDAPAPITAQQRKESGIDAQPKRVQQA

[4] = biological target: AMP-activated protein kinase, AMPK (Homo sapiens) (UniProt P54646+O43741+P54619+Q9UGJ0+Q9Y478+Q13131+Q9UGI9); assay: AMP-dependent Kinase enzyme assay. An in vitro enzyme assay that detects ADP turnover that is directly proportional to AMPK activity. This uses naive AMPK that is activated during the assay with MK-8722; assay type: functional; set-up: scale not given: direction of the effect not stated beside the values; details: 30 µM
[5] = biological target: Sialic acid-binding Ig-like lectin 9 (Homo sapiens) (UniProt Q9Y336); assay: Hs-Siglec9 ALPHAscreen SOP 20170721; set-up: scale not given: direction of the effect not stated beside the values; details: 10 µM
Trypanosoma cruzi = assay: Trypanosoma cruzi phosphomannomutase and mannose-1-phosphate guanylyltransferase assay; assay type: functional; set-up: scale not given: direction of the effect not stated beside the values; details: 10 µM
[6] = biological target: T3, Arginase-2, mitochondrial (Homo sapiens) (UniProt P78540); assay: in vitro enzyme assay to detect the production of urea directly proportional to the activity of Arginase II; assay type: functional; set-up: scale not given: in the data most compounds retested in dose-response had high values; details: 33.3 µM
T3 sequence (whole entry): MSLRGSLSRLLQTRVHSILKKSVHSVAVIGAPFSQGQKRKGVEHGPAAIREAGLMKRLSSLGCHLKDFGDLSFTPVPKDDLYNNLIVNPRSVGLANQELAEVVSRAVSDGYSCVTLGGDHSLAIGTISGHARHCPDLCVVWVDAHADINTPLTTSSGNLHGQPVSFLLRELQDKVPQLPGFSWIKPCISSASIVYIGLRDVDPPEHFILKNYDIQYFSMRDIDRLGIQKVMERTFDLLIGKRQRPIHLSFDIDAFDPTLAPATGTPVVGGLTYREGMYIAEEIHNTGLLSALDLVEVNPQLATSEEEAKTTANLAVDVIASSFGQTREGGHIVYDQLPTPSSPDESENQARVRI

[7] = biological target: T4, Proteasome subunit beta (Trypanosoma cruzi) (UniProt O96673); assay: Trypanosoma cruzi proteasome chymotrypsin-like activity (TcProtChymo) assay.; assay type: functional; set-up: scale not given: in the data most compounds retested in dose-response had high values; details: 9.37 µM
T4 sequence (whole entry): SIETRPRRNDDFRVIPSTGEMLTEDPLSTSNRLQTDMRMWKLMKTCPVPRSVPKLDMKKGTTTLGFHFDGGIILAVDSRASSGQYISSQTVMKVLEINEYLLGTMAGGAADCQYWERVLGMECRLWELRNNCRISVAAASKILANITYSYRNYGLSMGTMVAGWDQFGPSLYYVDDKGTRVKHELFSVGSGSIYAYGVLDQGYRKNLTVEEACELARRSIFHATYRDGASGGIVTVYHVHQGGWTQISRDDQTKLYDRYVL

Homo sapiens = species on record: Homo sapiens; assay: To identify inhibition of the IFN signalling (Jak-Stat) pathway via expression of an eGFP reporter gene under the control of an IFN-stimulated response element (ISRE) containing MxA promoter.; assay type: functional; set-up: scale not given: direction of the effect not stated beside the values; details: 30 µM
[8] = biological target: Shiga toxin 2 (Escherichia coli O157:H7) (UniProt P09385+P09386); assay: E. coli 0.157:H7 Shiga Toxin SOP - stx2 screening assay; assay type: functional; set-up: scale not given: direction of the effect not stated beside the values; details: 30 µM
[9] = biological target: T5, Tyrosyl-tRNA synthetase, putative (Trypanosoma cruzi (strain CL Brener)) (UniProt Q4DSP6); assay: Trypanosoma cruzi tyrosyl tRNA synthetase (TcYRS) _High Tyrosine SOP; assay type: functional; set-up: scale not given: in the data most compounds retested in dose-response had high values; details: 30 µM
T5 sequence (whole entry): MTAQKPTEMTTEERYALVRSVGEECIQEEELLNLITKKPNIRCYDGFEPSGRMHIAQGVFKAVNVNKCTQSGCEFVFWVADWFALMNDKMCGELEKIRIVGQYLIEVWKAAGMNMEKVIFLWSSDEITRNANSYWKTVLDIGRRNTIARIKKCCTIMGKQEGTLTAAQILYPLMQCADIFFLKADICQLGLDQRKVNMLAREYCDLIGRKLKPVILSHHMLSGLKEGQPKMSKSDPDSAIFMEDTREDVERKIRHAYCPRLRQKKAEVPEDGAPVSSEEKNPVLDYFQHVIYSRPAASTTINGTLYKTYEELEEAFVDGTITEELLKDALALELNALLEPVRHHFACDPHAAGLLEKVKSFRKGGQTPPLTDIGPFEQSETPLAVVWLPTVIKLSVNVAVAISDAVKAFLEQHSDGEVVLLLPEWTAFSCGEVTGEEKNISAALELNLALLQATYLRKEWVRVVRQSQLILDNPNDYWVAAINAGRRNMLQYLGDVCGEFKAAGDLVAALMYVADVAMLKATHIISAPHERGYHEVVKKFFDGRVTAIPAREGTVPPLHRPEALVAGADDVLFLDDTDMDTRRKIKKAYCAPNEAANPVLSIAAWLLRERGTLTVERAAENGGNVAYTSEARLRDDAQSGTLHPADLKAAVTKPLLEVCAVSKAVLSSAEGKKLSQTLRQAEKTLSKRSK

[10] = biological target: T5, Tyrosyl-tRNA synthetase, putative (Trypanosoma cruzi (strain CL Brener)); assay: Trypanosoma cruzi tyrosyl tRNA synthetase (TcYRS) SOP; assay type: functional; set-up: scale not given: direction of the effect not stated beside the values; details: 30 µM
[11] = biological target: Chromo domain-containing protein 1 (Saccharomyces cerevisiae (strain ATCC 204508 / S288c) (Baker's yeast)) (UniProt P32657); assay: ScCHD-1 Enzyme Inhibition Assay; assay type: functional; set-up: scale not given: in the data most compounds retested in dose-response had high values; details: 30 µM
[12] = biological target: T6, Methionyl-tRNA synthetase, putative (Leishmania donovani (strain BPK282A1)) (UniProt E9BF75); assay: Leishmania donovani Methionine tRNA synthetase (LdMetRS):v7. Dose response assay; assay type: functional; set-up: conc 80 nM, time 150 minutes
T6 sequence (whole entry): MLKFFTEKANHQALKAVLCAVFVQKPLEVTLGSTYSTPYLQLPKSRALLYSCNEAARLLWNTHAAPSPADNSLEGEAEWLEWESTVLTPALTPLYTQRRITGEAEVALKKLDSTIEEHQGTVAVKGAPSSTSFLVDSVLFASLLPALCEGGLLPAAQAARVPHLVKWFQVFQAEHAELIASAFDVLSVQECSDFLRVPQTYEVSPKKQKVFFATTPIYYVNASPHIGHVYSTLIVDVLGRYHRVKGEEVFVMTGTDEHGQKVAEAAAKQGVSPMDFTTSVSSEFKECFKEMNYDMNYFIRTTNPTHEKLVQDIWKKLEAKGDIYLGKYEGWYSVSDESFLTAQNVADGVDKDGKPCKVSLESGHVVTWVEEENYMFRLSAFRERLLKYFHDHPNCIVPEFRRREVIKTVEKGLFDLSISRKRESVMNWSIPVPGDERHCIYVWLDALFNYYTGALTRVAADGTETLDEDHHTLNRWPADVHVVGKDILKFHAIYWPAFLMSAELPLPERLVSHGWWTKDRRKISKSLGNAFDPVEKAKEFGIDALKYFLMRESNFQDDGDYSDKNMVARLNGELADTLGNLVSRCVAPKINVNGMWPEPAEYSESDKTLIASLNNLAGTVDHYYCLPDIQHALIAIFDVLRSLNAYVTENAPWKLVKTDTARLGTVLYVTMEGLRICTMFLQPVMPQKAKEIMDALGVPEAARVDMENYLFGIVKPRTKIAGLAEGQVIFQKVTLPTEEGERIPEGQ

Chain of Chromo domain-containing protein 1 (Saccharomyces cerevisiae (strain ATCC 204508 / S288c) (Baker's yeast)) (P32657 whole entry, the tested form may be a part): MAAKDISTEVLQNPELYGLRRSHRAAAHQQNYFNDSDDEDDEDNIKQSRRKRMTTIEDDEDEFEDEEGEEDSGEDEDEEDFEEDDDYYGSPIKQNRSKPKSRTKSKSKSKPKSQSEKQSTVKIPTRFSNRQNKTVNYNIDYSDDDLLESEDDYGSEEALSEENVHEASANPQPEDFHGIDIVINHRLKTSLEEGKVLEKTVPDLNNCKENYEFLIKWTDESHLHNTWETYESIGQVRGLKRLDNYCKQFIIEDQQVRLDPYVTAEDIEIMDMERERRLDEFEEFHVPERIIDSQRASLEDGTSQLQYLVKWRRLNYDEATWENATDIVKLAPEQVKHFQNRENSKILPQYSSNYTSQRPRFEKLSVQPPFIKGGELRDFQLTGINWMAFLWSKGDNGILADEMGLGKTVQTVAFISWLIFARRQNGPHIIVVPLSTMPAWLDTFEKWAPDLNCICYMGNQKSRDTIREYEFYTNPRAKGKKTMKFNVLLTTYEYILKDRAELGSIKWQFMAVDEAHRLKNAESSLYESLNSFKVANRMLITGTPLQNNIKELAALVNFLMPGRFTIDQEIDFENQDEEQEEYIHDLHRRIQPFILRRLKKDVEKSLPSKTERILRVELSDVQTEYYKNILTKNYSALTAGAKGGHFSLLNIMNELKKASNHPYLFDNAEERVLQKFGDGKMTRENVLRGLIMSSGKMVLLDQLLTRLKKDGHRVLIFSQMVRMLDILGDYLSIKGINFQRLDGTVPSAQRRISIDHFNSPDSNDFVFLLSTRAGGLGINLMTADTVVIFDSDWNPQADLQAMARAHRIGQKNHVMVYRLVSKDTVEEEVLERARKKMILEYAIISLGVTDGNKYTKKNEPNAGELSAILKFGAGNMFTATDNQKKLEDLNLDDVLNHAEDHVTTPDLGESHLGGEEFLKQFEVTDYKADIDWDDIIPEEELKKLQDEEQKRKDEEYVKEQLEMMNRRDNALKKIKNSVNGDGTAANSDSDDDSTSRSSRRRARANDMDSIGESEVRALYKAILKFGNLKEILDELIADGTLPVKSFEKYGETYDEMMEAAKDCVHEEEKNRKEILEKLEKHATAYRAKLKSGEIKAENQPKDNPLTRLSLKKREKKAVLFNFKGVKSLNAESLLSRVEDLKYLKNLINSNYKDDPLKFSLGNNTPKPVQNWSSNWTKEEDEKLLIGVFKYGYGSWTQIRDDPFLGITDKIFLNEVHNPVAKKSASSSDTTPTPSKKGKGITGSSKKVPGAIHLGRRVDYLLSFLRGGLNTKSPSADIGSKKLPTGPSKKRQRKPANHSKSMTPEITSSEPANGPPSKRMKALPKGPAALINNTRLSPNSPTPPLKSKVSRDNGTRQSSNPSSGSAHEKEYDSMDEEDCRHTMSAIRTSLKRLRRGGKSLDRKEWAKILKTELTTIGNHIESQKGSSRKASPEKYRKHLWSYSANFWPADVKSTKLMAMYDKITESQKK
Chain of Sialic acid-binding Ig-like lectin 9 (Homo sapiens) (Q9Y336 whole entry): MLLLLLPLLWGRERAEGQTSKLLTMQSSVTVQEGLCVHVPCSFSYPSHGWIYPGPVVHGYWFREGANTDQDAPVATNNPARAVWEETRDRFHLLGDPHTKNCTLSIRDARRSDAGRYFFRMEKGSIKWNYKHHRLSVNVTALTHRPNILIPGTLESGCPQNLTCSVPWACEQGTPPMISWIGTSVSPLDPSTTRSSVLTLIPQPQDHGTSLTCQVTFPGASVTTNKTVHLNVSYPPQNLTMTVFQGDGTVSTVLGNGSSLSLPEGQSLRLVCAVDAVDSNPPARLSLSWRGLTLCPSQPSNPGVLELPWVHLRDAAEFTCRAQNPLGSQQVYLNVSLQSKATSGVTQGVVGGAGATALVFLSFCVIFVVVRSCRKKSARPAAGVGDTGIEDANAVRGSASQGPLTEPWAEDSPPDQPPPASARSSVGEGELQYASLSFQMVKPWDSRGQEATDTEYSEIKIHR
Chain of Protein translocase subunit SecA (Escherichia coli (strain K12)) (P10408 whole entry): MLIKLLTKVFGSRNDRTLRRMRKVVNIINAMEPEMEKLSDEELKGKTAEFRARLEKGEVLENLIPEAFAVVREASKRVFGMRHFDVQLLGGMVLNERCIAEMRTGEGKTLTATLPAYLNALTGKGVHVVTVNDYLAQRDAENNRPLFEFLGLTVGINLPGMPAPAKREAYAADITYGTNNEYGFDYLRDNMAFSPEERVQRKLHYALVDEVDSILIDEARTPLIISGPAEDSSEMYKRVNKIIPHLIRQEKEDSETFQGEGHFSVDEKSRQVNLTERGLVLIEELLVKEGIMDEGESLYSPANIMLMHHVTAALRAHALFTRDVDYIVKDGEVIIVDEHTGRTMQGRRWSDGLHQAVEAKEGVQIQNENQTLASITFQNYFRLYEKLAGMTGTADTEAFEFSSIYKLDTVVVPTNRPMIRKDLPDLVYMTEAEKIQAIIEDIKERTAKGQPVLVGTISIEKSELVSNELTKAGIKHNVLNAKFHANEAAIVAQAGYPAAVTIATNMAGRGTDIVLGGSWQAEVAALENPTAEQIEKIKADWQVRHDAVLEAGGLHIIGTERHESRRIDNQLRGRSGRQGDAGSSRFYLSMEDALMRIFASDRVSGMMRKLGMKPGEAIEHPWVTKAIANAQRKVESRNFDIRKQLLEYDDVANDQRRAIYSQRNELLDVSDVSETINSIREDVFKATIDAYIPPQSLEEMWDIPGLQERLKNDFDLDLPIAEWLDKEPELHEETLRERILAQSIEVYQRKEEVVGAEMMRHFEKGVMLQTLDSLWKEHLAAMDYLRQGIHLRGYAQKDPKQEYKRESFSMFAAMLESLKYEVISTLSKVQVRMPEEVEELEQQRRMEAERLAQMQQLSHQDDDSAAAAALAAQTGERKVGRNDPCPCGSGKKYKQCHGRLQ

c1ccc(OC[C@@H]2CCC[C@@]23CNCCO3)nc1
Percent Effect [1]: -2.73%
Percent Effect [2]: 5.41%
Percent Effect [3]: 9.49%
Percent Effect [4]: 130%
Percent Effect [5]: -8.96%
Percent Effect (Trypanosoma cruzi): -4.79%
Percent Effect [6]: -7.33%
Percent Effect [7]: 17.9%
Percent Effect (Homo sapiens): 24.8%
Percent Effect [8]: -5.1%
Percent Effect [9]: 1.08%
Percent Effect [10]: 2.56%
Percent Effect [11]: -0.951%

NCC(O)c1cc(Cl)cc(Cl)c1 (centres undefined)
PXC50 ([12]; MAX_EFFECT 9.287257019): < 3
PXC50 ([12]; MAX_EFFECT 13.11787072): < 3

Cc1nc(N2CCN(C(=O)C(C)C)CC2)c2c3c(sc2n1)CC(C)CC3 (centres undefined)
PXC50 ([12]; MAX_EFFECT 28.46347607): < 4
PXC50 ([12]; MAX_EFFECT 29.26208651): < 4

O=C(O)CN1CCC(F)(F)C2(CCN(c3ccccn3)C2)C1 (centres undefined)
PXC50 ([12]; MAX_EFFECT 7.981220657): < 4
PXC50 ([12]; MAX_EFFECT 9.814814815): < 4

NC1CC1c1ccc(Cl)cc1Cl (centres undefined)
PXC50 ([12]; MAX_EFFECT 19.58174905): < 3
PXC50 ([12]; MAX_EFFECT 31.74946004): < 3

CNC(=O)[C@@]12CCCN(c3ncccn3)[C@@H]1CN(C)C2
Percent Effect [1]: -7.94%
Percent Effect [2]: 5.2%
Percent Effect [3]: -0.539%
Percent Effect [4]: 20.5%
Percent Effect [5]: -6.43%
Percent Effect (Trypanosoma cruzi): -6.21%
Percent Effect [6]: 4.52%
Percent Effect [7]: 9.4%
Percent Effect (Homo sapiens): 14.9%
Percent Effect [8]: -9.88%
Percent Effect [9]: -4.23%
Percent Effect [10]: -1.28%
Percent Effect [11]: -2.69%
